Source: PubChem BioAssay (EPA / NIEHS)
Where “and” joins values, the source holds several entries; their conditions need not be identical. Equal entries are not always repeated. A structure can be active in one record and inactive in another. Calls of active or inactive are those of the source. Rule for the calls: active = hit-call score of the fitted dose curve at least 0.9, where 1 is the maximum; inactive = score below 0.9.

What was measured:
[1] = read-out: Human Leukocyte Antigen - DR isotype (HLADR), HLA-DRA (gene 3122); experiment: BSK_BE3C_HLADR: BioMAP Diversity Plus: BE3C Assay for Human Leukocyte Antigen - DR isotype (HLADR) Biomarker Activity (AID 2283032); settings: primary human bronchial epithelial cells; actives raise or lower the signal
Outline: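 Chemicals are dosed onto BE3C bronchial epithelial cultures of human origin and left 24 h. HLA-DR is then measured by ELISA, and the endpoint is fitted in both directions using DMSO as the activity baseline.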

[2] = read-out: Vascular cell adhesion molecule 1 (VCAM1), VCAM1 (gene 7412); experiment: BSK_4H_VCAM1: BioMAP Diversity Plus: 4H Assay for Vascular cell adhesion molecule 1 (VCAM1) Biomarker Activity (AID 2283033); settings: primary human endothelial cells (HUVEC); actives raise or lower the signal
Outline: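 Chemicals are added to primary human umbilical vein endothelial cells. After 24 h, VCAM-1 levels are measured by ELISA. Values come from bidirectional fitting referenced to DMSO.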

[3] = read-out: Interferon-gamma inducible Protein 10 (IP10), CXCL10 (gene 3627); experiment: BSK_BE3C_IP10: BioMAP Diversity Plus: BE3C Assay for Interferon-gamma inducible Protein 10 (IP10) Biomarker Activity (AID 2283034); settings: primary human bronchial epithelial cells; actives raise or lower the signal
Outline: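 IP-10 quantified by ELISA serves as the endpoint. Cells: primary human bronchial epithelium, read 24 h after compound addition. Activity is derived by bidirectional fitting with DMSO as negative control.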

[4] = read-out: Monokine induced gamma interferon (MIG), CXCL9 (gene 4283); experiment: BSK_BE3C_MIG: BioMAP Diversity Plus: BE3C Assay for Monokine induced gamma interferon (MIG) Biomarker Activity (AID 2283035); settings: primary human bronchial epithelial cells; actives raise or lower the signal
Outline: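 hu bronchial epithelial 1° cells, 24 h cpd; MIG by ELISA; bidirectional fit, DMSO = baseline.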

[5] = read-out: Transforming growth factor beta 1 (TGFb1), TGFB1 (gene 7040); experiment: BSK_BE3C_TGFb1: BioMAP Diversity Plus: BE3C Assay for Transforming growth factor beta 1 (TGFb1) Biomarker Activity (AID 2283036); settings: primary human bronchial epithelial cells; actives raise or lower the signal
Outline: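 Bronchial epithelial primary cells are treated with test chemical, then TGF-b1 is quantified by ELISA after 24 hours. Values derive from bidirectional fitting against DMSO, with cytotoxicity checked by SRB staining in parallel cultures.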

[6] = read-out: Plasminogen activator inhibitor-1 (PAI1), SERPINE1 (gene 5054); experiment: BSK_BE3C_PAI1: BioMAP Diversity Plus: BE3C Assay for Plasminogen activator inhibitor-1 (PAI1) Biomarker Activity (AID 2283037); settings: primary human bronchial epithelial cells; actives raise or lower the signal
Outline: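 Values derive from bidirectional fitting against DMSO baseline of PAI-1 levels, measured by ELISA in human bronchial epithelial cells 24 h after compound addition.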

[7] = read-out: urokinase plasminogen activator (uPA), PLAU (gene 5328); experiment: BSK_BE3C_uPA: BioMAP Diversity Plus: BE3C Assay for urokinase plasminogen activator (uPA) Biomarker Activity (AID 2283038); settings: primary human bronchial epithelial cells; actives raise or lower the signal
Outline: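 Using confluent primary human lung bronchial epithelial cultures, we dosed chemicals, waited 24 h, then ran a uPA ELISA, fitting bidirectionally against DMSO.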

[8] = read-out: Urokinase-type plasminogen activator receptor (uPAR), PLAUR (gene 5329); experiment: BSK_BE3C_uPAR: BioMAP Diversity Plus: BE3C Assay for Urokinase-type plasminogen activator receptor (uPAR) Biomarker Activity (AID 2283039); settings: primary human bronchial epithelial cells; actives raise or lower the signal
Outline: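 Steps: dose human primary bronchial epithelial cells, incubate 24 h, measure uPAR by ELISA, then fit gain- or loss-of-signal response bidirectionally relative to DMSO.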

[9] = read-out: Interleukin-6 (IL6), IL6 (gene 3569); experiment: BSK_CASM3C_IL6: BioMAP Diversity Plus: CASM3C Assay for Interleukin-6 (IL6) Biomarker Activity for (AID 2283040); settings: primary human coronary artery smooth muscle cells; actives raise or lower the signal
[10] = read-out: Tissue plasminogen activator (tPA), PLAT (gene 5327); experiment: BSK_BE3C_tPA: BioMAP Diversity Plus: BE3C Assay for Tissue plasminogen activator (tPA) Biomarker Activity (AID 2283041); settings: primary human bronchial epithelial cells; actives raise or lower the signal
Outline: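 Gain- or loss-of-signal in tPA, measured by ELISA, derived by bidirectional fitting against DMSO. Cells: human primary bronchial epithelial; read at 24 h after chemical dosing.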

Measured: AC50

OC1CCC(C2CCCCC2)CC1 (stereo not given)
inactive: all assays above

CC(=O)CC(C)(C)O
inactive: all assays above

OCCC(F)(F)C(F)(F)C(F)(F)C(F)(F)C(F)(F)C(F)(F)F
inactive: all assays above

CCCCOCCO
inactive: all assays above

O=C(OCCOCCOC(=O)c1ccccc1)c1ccccc1
inactive: all assays above

CCC(=C(c1ccc(O)cc1)c1ccc(OCCN(C)C)cc1)c1ccccc1
active: [1] 8.64 µM | [2] 10.3 µM | [3] 8.38 µM | [4] 9.95 µM | [5] 9.79 µM | [6] 12 µM | [7] 9.93 µM | [8] 9.55 µM | [9] 24.6 µM | [10] 8.8 µM

O=[N+]([O-])c1ccc(O)cc1
inactive: all assays above

Oc1cc2ccccc2c2ccccc12
active: [1] 13.8 µM | [2] 8.16 µM | [3] 13 µM | [4] 28.8 µM | [5] 13.9 µM | [6] 24.9 µM | [7] 13.9 µM | [8] 27.6 µM | [9] 8.56 µM | [10] 14.7 µM

O=C(O)Cc1cc(I)c(Oc2cc(I)c(O)c(I)c2)c(I)c1
active: [1] 5.22 µM | [2] 19.5 µM | [3] 2.73 µM | [4] 9.13 µM | [5] 8.3 µM | [6] 4.21 µM | [8] 10.4 µM | [9] 21.7 µM | [10] 4.84 µM

CC1=C(/C=C/C(C)=C/C=C/C(C)=C/C(=O)O)C(C)(C)CCC1
active: [1] 20 µM | [2] 26.3 µM | [3] 20 µM | [9] 2.7 µM
inactive: all other assays above

CN(C)C=O
inactive: all assays above

CCC(C)(C)C1CCC(O)CC1 (stereo not given)
inactive: all assays above

O=C(O)c1ccccc1C(c1ccc(O)cc1)c1ccc(O)cc1
active: [1] 31.6 µM | [3] 31.1 µM | [6] 33.4 µM
inactive: all other assays above

CCCCCCCC(=O)O
inactive: all assays above

CCCCC(CC)COC(=O)CCCCC(=O)OCc1ccccc1 (stereo not given)
inactive: all assays above

CC(C)(C)c1cccc(C(C)(C)C)c1O
inactive: all assays above

CC(C)CCCCCCOC(=O)CCCCC(=O)OCCCCCCC(C)C
inactive: all assays above

COc1ccc([N+](=O)[O-])cc1N
not listed: [2]
inactive: all other assays above

CCCCCCC(=O)O
inactive: all assays above

CC[C@H](c1ccc(O)cc1)[C@@H](CC)c1ccc(O)cc1
active: [1] 19.1 µM | [2] 30.7 µM | [3] 20.1 µM | [4] 34.5 µM | [5] 27.9 µM | [6] 22.9 µM | [7] 37.2 µM | [8] 37.8 µM | [10] 27.5 µM
inactive: [9]

NCC(F)(F)C(F)(F)C(F)(F)C(F)(F)C(F)(F)C(F)(F)C(F)(F)F
not listed: [5]
inactive: all other assays above

CC(C)(C)c1ccc(O)c(C(C)(C)C)c1
active: [1] 28.1 µM | [2] 9.93 µM | [3] 31.7 µM | [4] 36.1 µM | [5] 27.8 µM | [6] 31.6 µM | [7] 30.7 µM | [8] 36.3 µM | [9] 13.6 µM | [10] 27.5 µM

FC(F)(I)C(F)(F)C(F)(F)C(F)(F)C(F)(F)C(F)(F)I
active: [3] 18.4 µM and 16.9 µM and 45.2 µM | [4] 45.1 µM [middle of 5 runs] | [6] 24.9 µM [middle of 5 runs] | [7] 40.3 µM [middle of 5 runs] | [8] 43.5 µM [middle of 5 runs] | [9] 35.9 µM [middle of 5 runs]
inactive: [10]

Cc1cc(CCN2CCN(c3nsc4ccccc34)CC2)cc2c1NC(=O)CC2(C)C
active: [1] 28.9 µM | [2] 22.3 µM | [3] 30.4 µM | [4] 34.4 µM | [5] 27.2 µM | [6] 32.6 µM | [7] 31.3 µM | [8] 31.2 µM | [10] 25.8 µM

Nc1cccc2c(N)cccc12
inactive: all assays above

CCCCCCCCCCCCc1ccccc1S(=O)(=O)O
active: [1] 8.12 µM | [3] 6.21 µM | [4] 30.1 µM | [5] 8.96 µM | [6] 8.94 µM | [7] 13.9 µM | [8] 14.2 µM | [10] 6.79 µM
inactive: [2] | [9]

CCCCC(CC)COC(=O)CCCCC(=O)OCC(CC)CCCC (stereo not given)
inactive: all assays above

CC(C)(C)c1cc(C(C)(C)C)c(O)c(C(C)(C)C)c1
active: [7] 5.06 µM
inactive: all other assays above

c1ccc2c(c1)Cc1ccccc1-2
not listed: [8]
inactive: all other assays above

Cc1cc(C)c(O)c(C)c1
inactive: all assays above

C#C[C@]1(O)CC[C@H]2[C@@H]3CCC4=CC(=O)CC[C@@H]4[C@H]3CC[C@@]21C
inactive: all assays above

CN1CCN(c2ccccc2/C=C2\SCCN(c3ccc(Cl)c(Cl)c3)C2=O)CC1
inactive: [2] | [9]
active: [1] 25.7 µM | [3] 30.4 µM | [5] 29.3 µM | [6] 33.3 µM | [7] 30.4 µM | [10] 25.7 µM

Oc1cccc(O)c1
inactive: all assays above
